Compounds without any hit were thinned out: in the full panel of roughly 83,000, 20% have a hit.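 Single-concentration screen, 48 h exposure, 96-well plates. Endpoint: percent growth. Below 10 = active.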 A number with no mark means an inactive call. Active and inactive are the calls of the source.
Legend:
Assay in all cases: NCI-60 one-dose screen, 48 h (100 = growth as untreated, 0 = no growth, -100 = all killed)
Details in all cases: 10 µM unless noted
[1] = system: NCI-H23 lung
[2] = system: NCI-H226 lung
[3] = system: NCI-H322M lung
[4] = system: HOP-62 NSCLC
[5] = system: NCI-H460 lung
[6] = system: HOP-92 NSCLC
[7] = system: NCI-H522 lung
[8] = system: A549/ATCC NSCLC
[9] = system: 786-0 renal
[10] = system: COLO 205 colon
[11] = system: DU-145 prostate
[12] = system: MALME-3M melanoma
[13] = system: MDA-MB-231 breast
[14] = system: SF-268 CNS
[15] = system: SF-295 CNS
[16] = system: SF-539 CNS
[17] = system: M14 melanoma
[18] = system: K-562 leukemia
[19] = system: RXF 393 renal
[20] = system: UACC-257 melanoma

Row | SMILES | growth [1] [%] | growth [2] | growth [3] [%] | growth [4] [%] | growth [5] [%] | growth [6] [%] | growth [7] | growth [8] [%] | growth [9] [%] | growth [10] | growth [11] [%] | growth [12] | growth [13] | growth [14] [%] | growth [15] [%] | growth [16] | growth [17] | growth [18] [%] | growth [19] | growth [20]
1 | Cn1c(=O)c2nc3c(=O)n(C)c(=O)n(C)c3nc2n(C)c1=O | 95.1 | 107% | 101 | 93 | 102 | 127 | 93.8% | 126 | 91.2 | 126% | 117 | 120% | 109% | 108 | 107 | 91.7% | 97% | – | – | –
2 | Nc1ncnc(Nc2ccccc2)n1 | 101 | 104% | 104 | 119 | 107 | 84.5 | 99.4% | 104 | – | 110% | 120 | 124% | 115% | 112 | 113 | 108% | 106% | 98.8 | 118% | 108%
3 | O=S(Cc1ccccc1)/C(=C/NC(=S)Nc1cc(Cl)ccc1Cl)c1ccccc1 (stereo not given) | 97.1 | 101% | 93.7 | 92.8 | 107 | 101 | 85% | 96.8 | 102 | 109% | 106 | – | 100% | 93.1 | 103 | 115% | 96.8% | – | 103% | 99.5%
4 | NC(CSSCC(N)C(=O)O)C(=O)O (stereo not given) | 20.2 | -9.33% (active) | 36.6 | 15.7 | 42.5 | 17.3 | -6.34% (active) | 36.7 | – | -19.2% (active) | 36 | 4.18% (active) | 2.86% (active) | 28.1 | 11 | -36.8% (active) | 2.4% (active) | 13.8 | -37.9% (active) | 5.8% (active)
5 | CCOC(=O)/C(C#N)=C\c1c[nH]c2ccccc12 | 86.5 | 79.8% | 110 | 80.7 | 109 | 81.6 | 70.4% | 105 | 114 | 98.7% | 111 | 116% | 80.9% | 101 | 107 | 103% | 97.1% | – | – | 105%
6 | CCCCN(C(=O)CC)c1ccccc1 | 99.9 | 107% | 97.9 | 105 | 103 | 109 | 95.3% | 96.5 | 99.2 | 99.7% | 99.7 | 100% | 105% | 98.6 | 99.8 | 100% | 91.8% | – | 115% | 95.5%
7 | CCOc1ccc2c(c1)c(C)cc(C)[n+]2CC | 43.5 | 82.8% | 83.2 | 80.7 | 109 | 54.2 | 46.1% | 45.4 | 79.4 | 65.5% | – | 101% | 91.3% | 95.2 | 54.3 | 88.7% | 102% | 47.2 | 96.3% | 76%
8 | CCCCn1cnc2c(=O)[nH]cnc21 | 106 | 107% | 104 | 105 | 119 | 89.3 | 98.6% | 107 | 105 | 111% | – | 158% | 98.4% | 110 | 100 | 104% | 103% | 97.7 | 118% | 121%
9 | CC(=O)Nc1ccc(/C=C2\SC(=S)N(/C=C(\C(C)=O)C(N)=O)C2=O)cc1 | 97.5 | 86.2% | 102 | 82.5 | 99.4 | 68.2 | 84.2% | 84.9 | 88.1 | 92.1% | 106 | 87.8% | 98.9% | 96.2 | 93.6 | 92.5% | 81% | – | 93% | 87.8%
10 | Oc1cc(O)c2c(c1)O[C@H](c1ccc(O)c(O)c1)[C@@H](O)C2 | 95.2 | 96.6% | 105 | 107 | 113 | 98.5 | 89.5% | 97 | 106 | 108% | – | 103% | 98.4% | – | 97.8 | 111% | 112% | 104 | 113% | 101%
11 | O=C1NC(=O)/C(=C\c2ccncc2)N1 | 102 | 99.8% | 107 | 94.2 | 102 | 85.7 | 94.7% | 106 | 106 | 103% | – | 103% | 99.1% | 97.6 | 104 | 92.7% | – | 117 | 102% | 97.7%
12 | CC(=O)NCNC(C)=O | 113 | 99.8% | 110 | 108 | 113 | 150 | 119% | 96.7 | 109 | 118% | 118 | – | 118% | 110 | – | 91.3% | 111% | 112 | 108% | 95.4%
13 | Cc1cc(CC(=O)NCCO)n(CCO)c(=O)c1 | 101 | 105% | 103 | 91 | 103 | 115 | 93.8% | 94.1 | 108 | 104% | 110 | 115% | 109% | 101 | 104 | 107% | 103% | – | 110% | 93%
14 | Cc1ccccc1CC(N)C(=O)O (stereo not given) | 98.2 | 115% | 98.6 | 103 | 109 | 92.3 | 112% | 107 | 107 | 114% | – | 116% | 116% | 101 | 99.6 | 116% | 100% | 115 | 137% | 109%
15 | COC1OC(C(O)C(O)CO)C(O)C(O)C1O (stereo not given) | 106 | 93.4% | 98.1 | 88.5 | 106 | 101 | 111% | 97.3 | – | 111% | 118 | 101% | – | 103 | 100 | 97.5% | 97.4% | 104 | 98% | 95.6%
16 | CCOC(=O)c1ccc(C(C)(C)C)cc1 | 102 | 101% | 101 | 107 | 109 | – | 105% | 102 | 104 | 108% | 104 | 103% | 114% | 98.9 | 108 | 110% | – | 94.5 | 118% | 99.9%

— PubChem BioAssay (NCI)
